{"source": "the supplement of paper PMC8540655", "note": "Unmarked numbers belong to inactive results."}
{"test_system": "Aedes aegypti larvae", "assay": "larval motility relative to same well at 0 h (fraction); higher = more motile (less active compound), active = 0.4 or less", "settings": "10 µM; 2 h", "protocol": "(§1)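 MMV Pandemic Response Box compounds were tested at 10 µM (1% v/v DMSO) on Aedes aegypti larvae (18-24 h after hatching, about 10 per well, 96-well plates). Motility was quantified with INVAPP (200-frame movies) at 0, 2 and 24 h. Each well's motility was divided by its own 0 h score, and the median of 3 independent screens is reported.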"}
{"smiles": "COc1cc(C(C)(C)CCCC(C)C)cc(OC)c1OC", "larval motility": 1.11}
{"smiles": "CCN1CCN(Cc2nc3ccc([N+](=O)[O-])cc3c(=O)n2-c2ccccc2F)CC1", "larval motility": 0.54}
{"smiles": "COC(=O)Nc1nc2ccccc2[nH]1", "larval motility": 0.867}
{"smiles": "Nc1c(C(=O)NCc2ccco2)c2nc3ccccc3nc2n1CCN1CCCCC1", "larval motility": 0.782}
{"smiles": "CC(C)Oc1cccc(NC(=O)c2ccccc2C(F)(F)F)c1", "larval motility": 0.405}
{"smiles": "NC1(C(=O)O)CCP(=O)(O)CC1", "note": "(centres undefined)", "larval motility": "0.238 (active)"}
{"smiles": "COc1ccccc1CN[C@H]1C2CCN(CC2)[C@H]1C(c1ccccc1)c1ccccc1", "larval motility": 0.829}
{"smiles": "CCCCc1ccc(C(=O)O)nc1", "larval motility": 0.853}
{"smiles": "C[N+]1(C)CCCC(OC(=O)C(O)(c2ccccc2)c2ccccc2)C1", "note": "(centres undefined)", "larval motility": 0.776}
{"smiles": "C[C@@]1(O)[C@H](O)[C@@H](CO)O[C@H]1n1ccc2c(N)ncnc21", "larval motility": 0.65}
{"smiles": "CN1C(=O)C(c2ccccc2)C(=O)N(c2ccccc2)c2cc(C(F)(F)F)ccc21", "note": "(centres undefined)", "larval motility": 0.796}
{"smiles": "O=C(NC12CC3CC(CC(C3)C1)C2)c1cc2ccccc2[nH]1", "larval motility": 0.685}
{"test_system": "Aedes aegypti larvae", "assay": "larval motility relative to same well at 0 h (fraction); higher = more motile (less active compound), active = 0.4 or less", "settings": "10 µM; 24 h", "protocol": "as §1"}
{"smiles": "COc1cc(C(C)(C)CCCC(C)C)cc(OC)c1OC", "larval motility": 1.04}
{"smiles": "CCN1CCN(Cc2nc3ccc([N+](=O)[O-])cc3c(=O)n2-c2ccccc2F)CC1", "larval motility": 2.49}
{"smiles": "COC(=O)Nc1nc2ccccc2[nH]1", "larval motility": 0.986}
{"smiles": "Nc1c(C(=O)NCc2ccco2)c2nc3ccccc3nc2n1CCN1CCCCC1", "larval motility": 0.543}
{"smiles": "CC(C)Oc1cccc(NC(=O)c2ccccc2C(F)(F)F)c1", "larval motility": 0.543}
{"smiles": "NC1(C(=O)O)CCP(=O)(O)CC1", "note": "(centres undefined)", "larval motility": 1.44}
{"smiles": "COc1ccccc1CN[C@H]1C2CCN(CC2)[C@H]1C(c1ccccc1)c1ccccc1", "larval motility": 0.616}
{"smiles": "CCCCc1ccc(C(=O)O)nc1", "larval motility": 0.63}
{"smiles": "C[N+]1(C)CCCC(OC(=O)C(O)(c2ccccc2)c2ccccc2)C1", "note": "(centres undefined)", "larval motility": 0.656}
{"smiles": "C[C@@]1(O)[C@H](O)[C@@H](CO)O[C@H]1n1ccc2c(N)ncnc21", "larval motility": 0.788}
{"smiles": "CN1C(=O)C(c2ccccc2)C(=O)N(c2ccccc2)c2cc(C(F)(F)F)ccc21", "note": "(centres undefined)", "larval motility": 0.84}
{"smiles": "O=C(NC12CC3CC(CC(C3)C1)C2)c1cc2ccccc2[nH]1", "larval motility": 1.27}
